From the supplement of paper PMC12669032

Key:
Assay in all cases: growth AUC relative to DMSO control (median of replicates) (fraction); higher = more growth (less inhibition), active = hit call of the paper
Conditions in all cases: 20 µM; 24 h;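 active = AUC reduced over 20% with Padj below 0.05 in at least 2 of 3 replicates; inactive = otherwise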
Akkermansia muciniphila = tested on: Akkermansia muciniphila
Summary of the method: (§1)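 In round-bottom 96-well plates sealed with pierced gas-permeable seals, gut bacterial monocultures in mGAM were grown anaerobically at 37 °C from OD600 0.05 with 20 µM compound (1% DMSO). OD600 readings were taken hourly for 24 h, and the minimum OD was set to 0. Area under the growth curve was then normalised to the plate median of solvent-only wells, or to row and column medians on the industrial chemical plate. The value given is the median of three biological replicates grown on separate days.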

Bacteroides caccae = tested on: Bacteroides caccae
Summary of the method: as §1

Bacteroides clarus = tested on: Bacteroides clarus
Summary of the method: as §1

Bacteroides dorei = tested on: Bacteroides dorei
Summary of the method: as §1

Bacteroides stercoris = tested on: Bacteroides stercoris
Summary of the method: as §1

[1] = tested on: Bacteroides thetaiotaomicron
Summary of the method: as §1

Bacteroides uniformis = tested on: Bacteroides uniformis
Summary of the method: as §1

[2] = tested on: Bifidobacterium longum subsp. longum
Summary of the method: as §1

Clostridium difficile = tested on: Clostridium difficile
Summary of the method: as §1

Collinsella aerofaciens = tested on: Collinsella aerofaciens
Summary of the method: as §1

Coprococcus comes = tested on: Coprococcus comes
Summary of the method: as §1

Escherichia coli ED1a = tested on: Escherichia coli ED1a
Summary of the method: as §1

Escherichia coli IAI1 = tested on: Escherichia coli IAI1
Summary of the method: as §1

Eubacterium rectale = tested on: Eubacterium rectale
Summary of the method: as §1

[3] = tested on: Fusobacterium nucleatum subsp. animalis
Summary of the method: as §1

Lactobacillus gasseri = tested on: Lactobacillus gasseri
Summary of the method: as §1

Lactobacillus paracasei = tested on: Lactobacillus paracasei
Summary of the method: as §1

Odoribacter splanchnicus = tested on: Odoribacter splanchnicus
Summary of the method: as §1

[4] = tested on: Parabacteroides distasonis
Summary of the method: as §1

Parabacteroides merdae = tested on: Parabacteroides merdae
Summary of the method: as §1

Measured: growth AUC

S=C([S-])NCCNC(=S)[S-].S=C([S-])NCCNC(=S)[S-].[Mn+2].[Zn+2]
inactive: Akkermansia muciniphila 0.974 | Bacteroides caccae 1.02 | Bacteroides clarus 1.1 | Bacteroides dorei 1.06 | Bacteroides stercoris 1.06 | [1] 0.975 | Bacteroides uniformis 1.07 | [2] 1.03 | Clostridium difficile 0.994 | Collinsella aerofaciens 1.03 | Coprococcus comes 0.99 | Escherichia coli ED1a 0.996 | Escherichia coli IAI1 1.03 | Eubacterium rectale 1.22 | [3] 1.06 | Lactobacillus gasseri 1.03 | Lactobacillus paracasei 1.08 | Odoribacter splanchnicus 0.967 | [4] 1.01 | Parabacteroides merdae 1.01

CCCCCCC(C)OC(=O)C(C)Oc1ccc(Cl)cc1C (stereo not given)
inactive: Akkermansia muciniphila 0.913 | Bacteroides caccae 0.996 | Bacteroides clarus 0.973 | Bacteroides dorei 0.983 | Bacteroides stercoris 0.983 | [1] 1 | Bacteroides uniformis 1.02 | [2] 0.848 | Clostridium difficile 1.01 | Collinsella aerofaciens 0.968 | Coprococcus comes 0.994 | Escherichia coli ED1a 0.985 | Escherichia coli IAI1 0.999 | Eubacterium rectale 0.96 | [3] 0.956 | Lactobacillus gasseri 1 | Lactobacillus paracasei 0.909 | Odoribacter splanchnicus 1.03 | [4] 1.01 | Parabacteroides merdae 0.989

CCCCCCCC/C=C\CCCCCCCC(N)=O
inactive: Akkermansia muciniphila 0.936 | Bacteroides caccae 0.999 | Bacteroides clarus 0.991 | Bacteroides dorei 0.977 | Bacteroides stercoris 0.875 | [1] 0.982 | Bacteroides uniformis 0.998 | [2] 0.849 | Clostridium difficile 1.01 | Collinsella aerofaciens 0.857 | Coprococcus comes 0.869 | Escherichia coli ED1a 0.991 | Escherichia coli IAI1 0.953 | Eubacterium rectale 1.14 | [3] 1.02 | Lactobacillus gasseri 0.962 | Lactobacillus paracasei 1.02 | Odoribacter splanchnicus 1.04 | [4] 0.96 | Parabacteroides merdae 0.955

Cc1c(Br)c2ccc(F)cc2n1S(=O)(=O)c1ncn(S(=O)(=O)N(C)C)n1
inactive: Akkermansia muciniphila 0.998 | Bacteroides caccae 1.05 | Bacteroides clarus 1 | Bacteroides dorei 1.01 | Bacteroides stercoris 0.997 | [1] 1 | Bacteroides uniformis 0.993 | [2] 1.05 | Clostridium difficile 1.07 | Collinsella aerofaciens 1.07 | Coprococcus comes 1.03 | Escherichia coli ED1a 0.999 | Escherichia coli IAI1 1.11 | Eubacterium rectale 0.989 | [3] 1.08 | Lactobacillus gasseri 1.04 | Lactobacillus paracasei 0.981 | Odoribacter splanchnicus 0.957 | [4] 0.861 | Parabacteroides merdae 0.949

c1ccc(CNc2ncnc3nc[nH]c23)cc1
inactive: Akkermansia muciniphila 1.07 | Bacteroides caccae 1.02 | Bacteroides clarus 0.992 | Bacteroides dorei 0.983 | Bacteroides stercoris 0.995 | [1] 1.03 | Bacteroides uniformis 1.06 | [2] 0.975 | Clostridium difficile 0.932 | Collinsella aerofaciens 1 | Coprococcus comes 1.06 | Escherichia coli ED1a 0.989 | Escherichia coli IAI1 1.01 | Eubacterium rectale 1.16 | [3] 0.943 | Lactobacillus gasseri 0.956 | Lactobacillus paracasei 1.03 | Odoribacter splanchnicus 1.03 | [4] 1.05 | Parabacteroides merdae 1.02

O=c1oc(-c2ccccc2)nc2ccccc12
inactive: Akkermansia muciniphila 0.96 | Bacteroides caccae 1.01 | Bacteroides clarus 0.984 | Bacteroides dorei 0.979 | Bacteroides stercoris 0.955 | [1] 0.966 | Bacteroides uniformis 0.971 | [2] 0.947 | Clostridium difficile 0.994 | Collinsella aerofaciens 0.976 | Coprococcus comes 0.996 | Escherichia coli ED1a 0.967 | Escherichia coli IAI1 0.946 | Eubacterium rectale 0.948 | [3] 0.935 | Lactobacillus gasseri 0.971 | Lactobacillus paracasei 0.915 | Odoribacter splanchnicus 0.893 | [4] 1.05 | Parabacteroides merdae 0.988

CCCCCCCC(=O)Oc1c(Br)cc(C#N)cc1Br
inactive: Akkermansia muciniphila 1.06 | Bacteroides caccae 0.934 | Bacteroides clarus 0.959 | Bacteroides dorei 1.04 | Bacteroides stercoris 0.842 | [1] 1.04 | Bacteroides uniformis 0.983 | [2] 1.06 | Clostridium difficile 1.02 | Collinsella aerofaciens 0.971 | Coprococcus comes 1.01 | Escherichia coli ED1a 0.973 | Escherichia coli IAI1 0.924 | Eubacterium rectale 1.15 | [3] 0.966 | Lactobacillus gasseri 0.987 | Lactobacillus paracasei 0.863 | Odoribacter splanchnicus 1.12 | [4] 0.975 | Parabacteroides merdae 0.922

COc1cc(OC)nc(NC(=O)NS(=O)(=O)c2c(-c3nnn(C)n3)cnn2C)n1
inactive: Akkermansia muciniphila 1.13 | Bacteroides caccae 0.99 | Bacteroides clarus 1 | Bacteroides dorei 0.94 | Bacteroides stercoris 1.08 | [1] 1.01 | Bacteroides uniformis 1 | [2] 1.01 | Clostridium difficile 0.961 | Collinsella aerofaciens 0.978 | Coprococcus comes 1.01 | Escherichia coli ED1a 1.01 | Escherichia coli IAI1 0.988 | Eubacterium rectale 1.1 | [3] 1.02 | Lactobacillus gasseri 0.873 | Lactobacillus paracasei 1.04 | Odoribacter splanchnicus 1.03 | [4] 0.845 | Parabacteroides merdae 1.03

CO/N=C(/C(=O)O)c1ccccc1CO/N=C(\C)c1cccc(C(F)(F)F)c1
inactive: Akkermansia muciniphila 1 | Bacteroides caccae 0.913 | Bacteroides clarus 0.954 | Bacteroides dorei 0.981 | Bacteroides stercoris 1.15 | [1] 0.795 | Bacteroides uniformis 0.889 | [2] 0.927 | Clostridium difficile 0.974 | Collinsella aerofaciens 0.936 | Coprococcus comes 0.977 | Escherichia coli ED1a 0.986 | Escherichia coli IAI1 0.979 | Eubacterium rectale 1.07 | [3] 1.04 | Lactobacillus gasseri 0.948 | Lactobacillus paracasei 1.02 | Odoribacter splanchnicus 0.775 | [4] 0.985 | Parabacteroides merdae 0.99
